Our source for the Inhibition values is ChEMBL document CHEMBL4513147, “CO-ADD screening of Armstrong State University (GA, USA) compounds”.

Structures are written as SMILES. Entries with a potency or affinity are not part of this list.

The test system of one test is Candida albicans. The note with it: 32 ug/mL.
Consider `CC(C)(C)OC(=O)N1CC(=Cc2ccoc2)C(=O)/C(=C/c2ccoc2)C1`, for which the Inhibition – broadly, the relative decrease from the control value, in per cent – came out at 14.2%.
Same read-out and setting: the figure for `COc1ccc2c(c1)CCC(=Cc1cncc(Br)c1)C2=O` is 4.95%.
Still for that read-out and setting: the figure for `COc1cccc2c1CCC(=Cc1ccoc1)C2=O` is 10.1%; for `COc1ccc2c(c1)CCC(=Cc1cccnc1Cl)C2=O` it is 3.75%; for `COc1ccc2c(c1)CCC(=Cc1ccoc1)C2=O` it is 5.64%.
For the compound `COc1ccc2c(c1)CCC(=Cc1ccco1)C2=O`, the Inhibition came to 4.52%.
In the case of `COc1ccc2c(c1)C(O)C(=Cc1cccnc1Cl)CC2` (configuration not stated), the Inhibition worked out at 15%.
On the same count and under the same terms, with `COc1ccc2c(c1)C(=O)C(=Cc1cccnc1Cl)CC2` the figure was 6.91%.
The same measure, in the same setting: with `COc1ccc2c(c1)C(=O)C(=Cc1cccnc1Br)CC2` the figure was 1.26%.
Same read-out and setting: with `COc1ccc2c(c1)C(=O)C(=Cc1cncc(Br)c1)CC2` the figure was 3.19%.
In the case of `COc1ccc2c(c1)C(=O)C(=Cc1cnccc1OC)CC2`, the Inhibition was 2.37%.
Take `COc1ccc2c(c1)CCC(=Cc1ccncc1)C2=O`: the Inhibition was found to be 2.55%.
The same measure, in the same setting: the figure for `COc1ccc2c(c1)C(=O)C(=Cc1cccnc1Cl)CC2.Cl` is 3.54%; for `COc1ccc2c(c1)C(=O)C(=Cc1cccc(C=C3CCc4ccc(OC)cc4C3=O)c1)CC2` it is 2.22%.
Still for that read-out and setting: the figure for `CC(C)(C)OC(=O)N1CC(=Cc2ccco2)C(=O)/C(=C/c2ccco2)C1` is 19.9%.
Regarding `COc1ccc2c(c1)CCC(=Cc1cccnc1Br)C2=O`, the Inhibition amounted to 3.93%.
On to `COc1ccc(/C=C/C(=O)c2ccc(OCc3ccc(Br)cc3)cc2)cc1OC`, for which the Inhibition was 14.1%.
Consider `COc1ccc2c(c1)C(=O)C(=Cc1ccccn1)CC2`, for which the Inhibition worked out at 3.51%.
`COc1ccc2c(c1)CCC(=Cc1cccnc1)C2=O`: the Inhibition was determined as 2.52%.
With `Cc1ccc(C=C2CN(C(=O)OC(C)(C)C)C/C(=C\c3ccc(C)cc3C)C2=O)c(C)c1`, the Inhibition is -1.7%.
On the same count and under the same terms, with `COc1ccc2c(c1)C(=O)C(=Cc1ccoc1)CC2` the figure was 8.42%; with `COc1cc2c(cc1OC)C(=O)C(=Cc1ccco1)CC2`, 36.5%.
Still for that read-out and setting: with `COc1ccc2c(c1)CCC(=Cc1cnccc1OC)C2=O` the figure was -0.18%.
Still for that read-out and setting: the figure for `COc1cccc2c1CCC(=Cc1ccco1)C2=O` is 2.23%; for `COc1cc2c(cc1OC)C(=O)C(=Cc1ccoc1)CC2` it is 20%; for `COc1ccc2c(c1)C(=O)C(=Cc1cccnc1)CC2` it is 3.76%.
In the case of `COc1ccc2c(c1)C(=O)C(=Cc1cccnc1OC)CC2`, the Inhibition was found to be 2.73%.
For the compound `COc1ccc2c(c1)CCC(=Cc1ccc(OC)nc1)C2=O`, the Inhibition was 3.72%.
On the same count and under the same terms, with `COc1cccc2c1CCC(=Cc1cccc(C=C3CCc4c(OC)cccc4C3=O)c1)C2=O` the figure was 12.4%; with `COc1ccc2c(c1)C(=O)C(=Cc1ccco1)CC2`, 6.5%.
Same read-out and setting: the figure for `COc1ccc2c(c1)CCC(=Cc1ccccn1)C2=O` is 0.77%.

Another test has as its system Cryptococcus neoformans. Conditions: Concentration 32 ug.mL-1; ASSAY_TEST Inhibition of Fungal Growth; detection method Resazurin; Absorption (OD600-OD570); plate type 384well; NBS; CORNING #3640.
Consider `CC(C)(C)OC(=O)N1CC(=Cc2ccoc2)C(=O)/C(=C/c2ccoc2)C1`, for which the Inhibition is reported as -84.77%.
The same measure, in the same setting: the figure for `COc1ccc2c(c1)CCC(=Cc1cncc(Br)c1)C2=O` is -1.36%; for `COc1cccc2c1CCC(=Cc1ccoc1)C2=O` it is -46.61%; for `COc1ccc2c(c1)CCC(=Cc1cccnc1Cl)C2=O` it is -15.01%.
Same read-out and setting: with `COc1ccc2c(c1)CCC(=Cc1ccoc1)C2=O` the figure was -36.87%.
On the same count and under the same terms, the figure for `COc1ccc2c(c1)CCC(=Cc1ccco1)C2=O` is -43.38%; for `COc1ccc2c(c1)C(O)C(=Cc1cccnc1Cl)CC2` (configuration not stated) it is -69.16%; for `COc1ccc2c(c1)C(=O)C(=Cc1cccnc1Cl)CC2` it is -40.92%.
Take `COc1ccc2c(c1)C(=O)C(=Cc1cccnc1Br)CC2`: the Inhibition is -14.82%.
The same measure, in the same setting: with `COc1ccc2c(c1)C(=O)C(=Cc1cncc(Br)c1)CC2` the figure was -18.22%.
Same read-out and setting: with `COc1ccc2c(c1)C(=O)C(=Cc1cnccc1OC)CC2` the figure was -28.9%.
Same read-out and setting: with `COc1ccc2c(c1)CCC(=Cc1ccncc1)C2=O` the figure was -80.91%; with `COc1ccc2c(c1)C(=O)C(=Cc1cccnc1Cl)CC2.Cl`, -54.29%.
Regarding `COc1ccc2c(c1)C(=O)C(=Cc1cccc(C=C3CCc4ccc(OC)cc4C3=O)c1)CC2`, the Inhibition is reported as -34.17%.
The same measure, in the same setting: the figure for `CC(C)(C)OC(=O)N1CC(=Cc2ccco2)C(=O)/C(=C/c2ccco2)C1` is -64.29%.
On the same count and under the same terms, with `COc1ccc2c(c1)CCC(=Cc1cccnc1Br)C2=O` the figure was -19.45%.
Same read-out and setting: with `COc1ccc(/C=C/C(=O)c2ccc(OCc3ccc(Br)cc3)cc2)cc1OC` the figure was -82.08%.
For the compound `COc1ccc2c(c1)C(=O)C(=Cc1ccccn1)CC2`, the Inhibition was -7.78%.
On the same count and under the same terms, with `COc1ccc2c(c1)CCC(=Cc1cccnc1)C2=O` the figure was -44.32%; with `Cc1ccc(C=C2CN(C(=O)OC(C)(C)C)C/C(=C\c3ccc(C)cc3C)C2=O)c(C)c1`, -52.76%; with `COc1ccc2c(c1)C(=O)C(=Cc1ccoc1)CC2`, -57.68%.
Still for that read-out and setting: with `COc1cc2c(cc1OC)C(=O)C(=Cc1ccco1)CC2` the figure was -192.19%.
Same read-out and setting: the figure for `COc1ccc2c(c1)CCC(=Cc1cnccc1OC)C2=O` is -48.3%; for `COc1cccc2c1CCC(=Cc1ccco1)C2=O` it is 7.54%; for `COc1cc2c(cc1OC)C(=O)C(=Cc1ccoc1)CC2` it is -157.54%.
Turning to `COc1ccc2c(c1)C(=O)C(=Cc1cccnc1)CC2`, the Inhibition is 20.35%.
The same measure, in the same setting: with `COc1ccc2c(c1)C(=O)C(=Cc1cccnc1OC)CC2` the figure was -33.37%.
Consider `COc1ccc2c(c1)CCC(=Cc1ccc(OC)nc1)C2=O`, for which the Inhibition is -60.31%.
Still for that read-out and setting: with `COc1cccc2c1CCC(=Cc1cccc(C=C3CCc4c(OC)cccc4C3=O)c1)C2=O` the figure was -91.11%; with `COc1ccc2c(c1)C(=O)C(=Cc1ccco1)CC2`, -54.58%; with `COc1ccc2c(c1)CCC(=Cc1ccccn1)C2=O`, -41.47%.
